# HT1080NT lethal = kills 2HG-producing HT-1080-NT fibrosarcoma cells. HT-1080-NT fibrosarcoma viability, CellTiter-Glo ATP luminescence, 48 h. Potency, µM (doses to about 46.1 µM), for the others: at the highest dose activity, negative = less viability, usual class: cytotoxic. 360,000 compounds, 1.6% hits. AID 686970;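 also: NT is the 2HG producing partner of a matched IDH1 knockdown line; potency is read from the fitted curve at half-maximal effect; 0% = DMSO-treated cells and -100% = media-only wells without cells; nearly all actives have a fitted effect of over 55% in size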
#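 Luminescent CellTiter-Glo readout after 48 hours of compound exposure at 37 degrees C defined viability of HT-1080-NT cells. Activity was normalized to DMSO wells and cell-free media wells; concentration-response curves were fitted and assigned curve classes.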
# HT1080 IDH1KD tx = HT-1080 IDH1 knockdown cell toxicity (counter line); HT-1080 IDH1 knockdown viability, ATP luminescence, 48 h; 360,000 compounds, 2% hits; Potency, µM (highest dose often 46.1 µM), for inactives: at the top dose activity, negative = toxicity, hits mostly cytotoxic;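 also: potency is read from the fitted curve at half-maximal effect; 0% = DMSO wells and -100% = cell-free medium wells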
#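 After a 2 h attachment period, IDH1KD HT-1080 cells took pin-transferred compound for 48 h at 37 °C; ATP-based luminescence after 10 min room-temperature reagent incubation reported viability.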
# 12-LOX inh = ALOX12 (human) lipoxygenase inhibition; P18054; purified 12hLO, xylenol orange hydroperoxide absorbance; Potency, µM (titrated, usually from 108 µM), without a hit: top-dose activity change, negative = inhibition, hits mostly inhibitors; 580,000 compounds, 1.1% hits; AID 1671190; also: potency is read from the fitted curve at half-maximal effect
# Target sequence (P18054 whole entry, looked up): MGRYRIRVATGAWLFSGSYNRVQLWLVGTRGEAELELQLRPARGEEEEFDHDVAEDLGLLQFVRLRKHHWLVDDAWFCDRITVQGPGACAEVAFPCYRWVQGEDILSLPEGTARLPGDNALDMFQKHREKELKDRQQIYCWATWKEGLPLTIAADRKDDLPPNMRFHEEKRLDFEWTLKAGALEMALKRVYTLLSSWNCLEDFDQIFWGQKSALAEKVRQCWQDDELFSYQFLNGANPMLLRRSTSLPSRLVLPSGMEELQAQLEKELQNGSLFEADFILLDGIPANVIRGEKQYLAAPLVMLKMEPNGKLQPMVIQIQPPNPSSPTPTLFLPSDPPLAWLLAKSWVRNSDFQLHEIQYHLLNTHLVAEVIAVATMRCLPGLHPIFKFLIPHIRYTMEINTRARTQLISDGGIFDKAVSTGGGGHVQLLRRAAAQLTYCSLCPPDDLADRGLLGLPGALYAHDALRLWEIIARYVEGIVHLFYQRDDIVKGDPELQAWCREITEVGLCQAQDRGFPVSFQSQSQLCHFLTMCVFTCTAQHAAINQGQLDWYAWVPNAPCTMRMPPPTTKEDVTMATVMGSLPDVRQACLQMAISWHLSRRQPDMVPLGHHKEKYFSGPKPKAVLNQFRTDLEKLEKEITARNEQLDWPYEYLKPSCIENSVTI
#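 Purified human 12hLO (150 nM final) in 25 mM Hepes, 0.01% Triton X-100, pH 7.0 was preincubated 15 min at room temperature with compound. Then 40 uM arachidonic acid was added, 30 min. Hydroperoxide was read by Fe-XO absorbance ratio 573/405 nm.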
# IL-1B inflam inh = blocks inflammasome-driven IL-1 beta release; activity change, % at 57.5 µM; AID 743279; THP-1 LPS/ATP IL-1B secretion, AlphaLISA, 16 h; hits give low values; 360,000 compounds, 4.7% hits; in the data active = activity change below about -50%; inconclusive = mostly about -30% to -49%
#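 Secreted IL-1B measured by AlphaLISA bead assay after 16 h compound exposure of THP-1 cells; compounds (final up to 57.5 uM) added 1 h before LPS (250 ng/mL) and ATP (1.25 mM) stimulation; lower signal means less secretion.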
# TDP1 cell CPT = growth inhibition of DT40 Tdp1-/-;hTDP1 cells with camptothecin (screen for TDP1 inhibitors); chicken DT40 Tdp1-/-;hTDP1 cells + 20 nM CPT, ATP luminescence, 48 h; Potency, µM (series often up to 46.2 µM), for inactives: at the top dose activity change, negative = growth inhibition, actives largely listed as inhibitors; 420,000 compounds, 12% hits; also: potency is read from the fitted curve at half-maximal effect; nearly all actives have a fitted effect of over 55% in size
#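 Chicken DT40 Tdp1-/- cells stably complemented with human TDP1 were seeded at 400 cells/well in medium containing 20 nM camptothecin, exposed to pin-transferred compounds, and grown at 37 °C for at least 48 hr. Viability was read as ATP luminescence.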
# DT40 TDP1 no CPT = qHTS for Inhibitors of human tyrosyl-DNA phosphodiesterase 1 (TDP1): qHTS in cells in absence of CPT | 420,000 compounds, 15% hits | Potency, µM (titrated, usually from 46.2 µM), for the others: at the highest dose activity change, negative = growth inhibition, actives largely listed as inhibitors | AID 686978, 2013 | DT40 Tdp1-/- hTDP1 cells, no CPT, ATP luminescence, 48 h; also: potency is read from the fitted curve at half-maximal effect; nearly all actives have a fitted effect of over 55% in size
#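 Chicken DT40 Tdp1-/- cells stably complemented with human TDP1 were seeded at 400 cells/well with DMSO in place of 20 nM camptothecin. After compound pinning, cells grew at least 48 hr at 37 °C; viability read by CellTiter-Glo luminescence.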
# Active calls of the source: *; ? = inconclusive; . = not tested or not shown; [ ] = another dose, or the depositor's remark. This excerpt belongs to a sample that is enriched for hits. Unless noted, calls follow the shape of the dose curve; as a rule, active = well fitted curve in the direction sought with a large enough effect; inconclusive = small, poorly fitted or top-dose-only effect, or another doubt; inactive = no such curve, though single readings can be large; an effect the other way counts as inactive or inconclusive. Unless noted, % is scaled to controls: 0 for no effect and ±100 for the full control effect.
SMILES,HT1080NT lethal,HT1080 IDH1KD tx,12-LOX inh,IL-1B inflam inh,TDP1 cell CPT,DT40 TDP1 no CPT
CN(/N=C/c1cccnc1)c1cnc2ccccc2n1,3%,-11%,0%,10,-28%,?
COc1ccc(/C=C(\C#N)C(=O)C(C)(C)C)cc1Br,.,.,-37%,.,.,.
CCC(CC)NC(=O)NC(C)c1ccccc1Br (stereo not given),.,.,4%,.,.,.
COc1ccc(S(=O)(=O)N2CCCC2)cc1OC,9%,2%,0%,-14,2%,?
CCOc1ccc(OCCSc2nc(C)cc(=O)[nH]2)cc1,-2%,2%,7%,15,12µM*,21µM*
CC(=O)c1cc(C#N)c(SCC(=O)OC(C)C)nc1C,4%,0%,2%,11,?,?
CC(C)(C)C(=O)N1CCN(c2nc3c(F)cccc3s2)CC1,.,.,-26%,.,16µM*,16µM*
O=C(COc1ccc(Cl)cc1)Nc1ccc2nc(SCC(=O)N3CCOCC3)sc2c1,.,.,-9%,.,?,15µM*
CCNC(=O)COC(=O)C1C(C(=O)OCC)=C(C)NC(C)=C1C(=O)OCC,16%,14%,0%,0,1%,0%
NC(=O)c1ccc2c(=O)n3c(-c4cccs4)csc3nc2c1,4%,12%,?,-5,-23%,-14%
COc1cccc(N2CCN(C(=O)CN(c3ccc(C)cc3)S(=O)(=O)c3c(C)n[nH]c3C)CC2)c1,-5%,-9%,-3%,0,-9%,?
CCOC(=O)CSC1=C(C#N)C(c2ccc(C)cc2)C2=C(CCCC2=O)N1 (stereo not given),-3%,1%,117%,30,-4%,-26%
CCN(CC(=O)Nc1ccccc1OC)C(=O)c1cc(-c2ccccc2)nn1-c1ccccc1,?,?,-17%,-10,21µM*,?
Cc1cccc2c1N(Cc1ccccc1OC(C)C)C(=O)C2=O,.,.,14%,.,.,.
Cc1ccc(Cn2c(C3CCCN3c3nc(-c4ccc(F)cc4)cs3)nc3cc(Cl)c(Cl)cc32)cc1 (stereo not given),-2%,1%,?,-7,3%,-25%
Cc1ccc(NC(=O)c2cc(S(=O)(=O)N3CCOCC3)ccc2Cl)cc1S(=O)(=O)N1CCOCC1,-1%,6%,-25%,31,?,?
C=C(C)[C@@H]1C2=CC(C(=O)OC)=C(C[C@@H](C(=C)C)[C@H]3O[C@H]3C3=C[C@H]1OC3=O)O2,4µM*,3.5µM*,-4%,.,1.1µM*,1.1µM*
Cc1cc(Nc2ccccc2Cl)n2nc(-c3ccco3)nc2n1,.,.,11%,.,?,26µM*
CC(C)(C)CN1CCOC[C@H]1c1ncc(-c2ccc(C(F)(F)F)cc2)[nH]1,.,.,30%[176 µM],.,.,.
Cc1ccc(CNC(=O)C2CCN(C(=O)Nc3ccc(C)cc3)CC2)cc1,1%,-12%,-5%,10,?,-17%
CCCCOc1ccc(C(=O)NCC(c2ccc(Cl)cc2)N2CCOCC2)cc1 (stereo not given),.,.,6%,.,15µM*,21µM*
COc1ccc(C2CC(c3ccc(C)cc3)=NN2C(=O)c2ccccc2)cc1 (stereo not given),?,?,10%,?,21µM*,15µM*
COc1ccc(NC(=O)CCNC(=O)c2ccccc2Cl)cc1OC,10%,17%,11%,0,-5%,7%
COc1ccc(Cl)cc1NC(=O)CSc1nnc(-n2nc(C)cc2C)n1N,.,.,3%,.,.,.
O=C(Cn1ncc2ccccc2c1=O)Nc1cccc(F)c1,.,.,-30%,.,.,.
SMILES,HT1080NT lethal,HT1080 IDH1KD tx,12-LOX inh,IL-1B inflam inh,TDP1 cell CPT,DT40 TDP1 no CPT
OC(COc1c(F)cc(Br)cc1F)CN1CCN(c2ccc(F)cc2)CC1 (stereo not given),-21%,-3%[9.24 µM],?,-20,?,18µM*
COCC1CN(C)CC12CCN(C(=O)Cc1cccc(Cl)c1)CC2 (stereo not given),.,.,39%,.,.,.
CCN1C(=NCc2cc(OC)c(OC)c(OC)c2)N[C@@H](c2cccc(C(F)(F)F)c2)C(C(=O)OC)=C1C,0%,-21%,6%,-28,?,-28%
CC(=O)N1CCc2c(sc3c2c(=O)n(-c2ccc(C)cc2)c(=O)n3Cc2c(F)cccc2Cl)C1,.,.,0%,.,?,?
COC(=O)c1ccccc1NC(=S)NC(=O)c1ccc2ccccc2c1,4%,11%,?,0,?,?
Cc1ccc(-c2nc3cc(NC(=O)c4cc5ccccc5o4)ccc3o2)cc1,.,.,-10%,.,-20%,?
Cc1ccc(NC(=S)N2CCSC2c2cccs2)cc1 (stereo not given),-1%,14%,-15%,-82*,?,-23%
Cc1ccc(S(=O)(=O)N2CCC(=O)N(CCOCc3cccc(C)c3)CC2)cc1,4%,-3%,-3%,-9,10µM*,?
COc1ccccc1N1CCN(C(=O)/C=C/c2ccc3c(c2)OCO3)CC1,10%,5%,15%,13,21µM*,21µM*
COc1ccc(/C=C2/CSC/C(=C/c3ccc(OC)c(OC)c3)C2=O)cc1OC,5.8µM*,5.8µM*,-23%,-117*,4.1µM*,2.9µM*
Cc1ccc(C(=O)C2CCN(C(=S)NCCCOC(C)C)CC2)cc1,-9%,-9%,?,8,?,?
CC(C)(C)c1ccc(C(=O)N2CCC2(C)C(=O)Nc2ccc3[nH]ncc3c2)cc1 (stereo not given),-8%,?,-25%,-1,21µM*,15µM*
Cc1cc(N2CCCC2=O)cc(C)c1S(=O)(=O)NCCOc1ccccc1,?,6%[9.24 µM],-36%,?,8.2µM*,?
CN(C(=O)c1cnc(N2CCN(c3ncccn3)CC2)c2ccccc12)c1ccc(Cl)cc1,-3%,-10%,28%,-84*,?,21µM*
COc1ccc(N2CCN(C(=O)CSc3nc(-c4ccc(C(C)C)cc4)no3)CC2)cc1,.,.,?,.,18µM*,12µM*
CC(=O)c1ccc(NC(=O)Cn2c(-n3nc(C)cc3C)nc(C)cc2=O)cc1,.,.,0%,.,?,18µM*
CCOC(=O)C[n+]1c(C)csc1C,14%,9%,-7%,0,0%,2%
C=C(C)CN(CC)C(=O)CN1C(=O)NC(C)(c2ccc3ccccc3c2)C1=O (stereo not given),-7%,-5%,-1%,-18,-26%,-21%
CC(C)c1ccc(-c2noc(SCC(=O)N3CCN(c4ccc(F)cc4)CC3)n2)cc1,.,.,-9%,.,-22%,-17%
CC1CCN(Cc2c(C(=O)N/N=C/c3ccccc3O)nnn2-c2nonc2N)CC1,?,5.2µM*,13%,91,8.2µM*,7.3µM*
N#Cc1c(N)c(-c2ccccc2)c(F)c2ccccc12,.,.,1%,.,.,.
COc1ccc(NC2CCCN(Cc3cccc4cnccc34)C2)cc1 (stereo not given),-4%,1%,78%,17,?,21µM*
